Screening data deposited in PubChem by National Center for Advancing Translational Sciences (NCATS).
The list is not random: actives were taken first. Their share in the collection is about 12%.
Pf growth 96h: P. falciparum growth inhibition at 96 hours. P. falciparum luciferase reporter growth, 96 h. Potency, µM (series often up to 28.7 µM), for the others: at the top dose activity change, negative = inhibition, actives largely listed as inhibitors. actives 6.9% (n = 320,000). AID 504834; note: % is set by controls: 0 for no effect and ±100 for the full control effect
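Readout is luminescence from an integrated firefly luciferase in P. falciparum. Red cells, 2% hematocrit and 0.05% parasitemia final, were cultured with compound through two parasite generations (96 hours) at 37 C, 5% CO2.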
Pf growth 48h: inhibits P. falciparum growth in the first generation, 48 h; P. falciparum luciferase growth in erythrocytes, 48 h; Potency, µM (series often up to 28.7 µM), without a hit: at the highest dose activity change, negative = inhibition, hits mostly inhibitors; actives 5.9% (n = 310,000); AID 504832; note: % is set by controls: 0 for no effect and ±100 for the full control effect
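Luciferase-expressing P. falciparum in infected erythrocytes (2% hematocrit, 0.1% parasitemia final) in RPMI 1640/0.5% Albumax were exposed to compound for 48 hours at 37 C, 5% CO2; growth read as luminescence.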
SARS PLP yeast: inhibitors of SARS-CoV papain-like protease in yeast. S. cerevisiae expressing SARS-CoV PLpro, growth rescue. Potency, µM (highest dose often 32.9 µM), for inactives: at the highest dose activity, positive = growth rescue, hits mostly activators. actives 0.19% (n = 330,000); calls by dose curve; note: 0% is about no effect; nearly all actives have a fitted effect of over 55% in size
AMA1 RON2 block: AMA1-RON2 (P. falciparum) interaction inhibition | Potency, µM (titrated, usually from 58.2 µM), for the others: top-dose activity change, negative = inhibition, actives largely listed as inhibitors | actives 0.2% (n = 360,000) | AID 720542 | AlphaScreen AMA1-biotinylated RON2 peptide binding;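 note: 0% = vehicle wells and -100% = peptide control; nearly all actives have a fitted effect of over 45% in size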
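AMA1 (3D7) with his tag at 25 nM final met compounds first, then biotinylated RON2 peptide at 25 nM; detection used donor plus acceptor beads, 10 µg/mL apiece, read by AlphaScreen after 30 min at room temperature.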
NS1 function inh: inhibitors of influenza NS1 protein function; AID 2326; actives 0.4% (n = 270,000); Potency, µM (doses to about 46.1 µM), inactives show top-dose activity, positive = more growth; calls by dose curve; note: actives are rising curves; nearly all actives have a fitted effect of over 50% in size
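Growth recovery, yeast-based: influenza A NS1 expressed in S. cerevisiae causes slow growth, and suppressors are detected by OD600. The parent strain without NS1 is used as positive control.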
HCV inhibitor: HCV inhibition | actives 3.4% (n = 340,000) | Potency, µM (titrated, usually from 41.8 µM), for inactives: at the highest dose activity change, negative = inhibition, usual class: inhibitors | AID 651820 | Huh7.5.1 HCVcc-Cre infection, luciferase reporter, 44 h; note: % is set by controls: 0 for no effect and ±100 for the full control effect
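A cell-based infection assay in which seeded cells (1,000 per well) receive test compound after 4 h, are inoculated with HCVcc-Cre at approximately 0.5 moi, and are incubated 44 h before luminescence detection.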
Active calls of the source: *; [ ] = remark or other dose. Unless noted, calls come from the whole dose curve; as a rule, active = well fitted curve in the direction sought with a large enough effect; inconclusive = small, poorly fitted or top-dose-only effect, or another doubt; inactive = no such curve, though single readings can be large; an effect the other way counts as inactive or inconclusive. Potency is the fitted concentration of half-maximal effect.

Screening COc1cccc(N2CCN(c3ncnc4c3[nH]c3ccccc34)CC2C)c1 (configuration not stated) returned Pf growth 96h inconclusive, Pf growth 48h 8.3µM*, SARS PLP yeast -69%, NS1 function inh 4% and HCV inhibitor 10µM*.
CCCCN(C)CCNC(=O)c1nn(-c2ccc(OC)cc2)c(=O)c2c1c1ccccc1n2C was read as Pf growth 96h 2.6µM*, Pf growth 48h inconclusive, SARS PLP yeast 3%, AMA1 RON2 block -4% and HCV inhibitor -16%.
For Cc1onc(-c2ccccc2)c1C(=O)c1c[nH]c(C(=O)NCc2ccccn2)c1 the results were Pf growth 96h inconclusive, Pf growth 48h 181%, SARS PLP yeast -3%, AMA1 RON2 block 54% and HCV inhibitor 10µM*.
CCN(CC)C(=O)CSc1nnc(CCCCCNC(=O)OC(C)(C)C)o1 was read as Pf growth 96h 10µM*, Pf growth 48h inconclusive, SARS PLP yeast -2%, AMA1 RON2 block -10%, NS1 function inh 0% and HCV inhibitor 6%.
For CCOc1ccc(-c2c(C(=O)N/N=C/C3CC=CCC3)nnn2-c2nonc2N)cc1 (configuration not stated) the results were Pf growth 96h inconclusive, Pf growth 48h 12%, SARS PLP yeast 4%, AMA1 RON2 block 70%, NS1 function inh 28% and HCV inhibitor 11%.
Cc1cc(NC(=O)/C=C/C(=O)N(CC(=O)NC2CCCC2)c2cccc3ccccc23)no1 was read as Pf growth 96h 1%, Pf growth 48h 10µM*, SARS PLP yeast 2%, AMA1 RON2 block 18% and HCV inhibitor 4%.
Screening NC1=NC(=O)C(c2ccccc2)(c2ccccc2)S1 returned AMA1 RON2 block 17% and HCV inhibitor 20%.
O=C(O)CC1(CC(=O)Nc2ccc(Cl)cc2C(=O)c2ccccc2)CCCC1 was read as Pf growth 96h 23%, Pf growth 48h 18%, SARS PLP yeast 0%, AMA1 RON2 block -6%, NS1 function inh 5% and HCV inhibitor 26%.
Screening Cc1ccc2[nH]cc(C(=O)CN3CCN(C)CC3)c2c1 returned Pf growth 96h inconclusive, Pf growth 48h -5%, SARS PLP yeast inconclusive, AMA1 RON2 block 1%, NS1 function inh -2% and HCV inhibitor 29%.
For COc1ccccc1NC(=S)NC1CCCC1 the results were AMA1 RON2 block -1% and HCV inhibitor -13%.
For COc1ccc(C(CNC(=O)Cc2ccc(Cl)c(Cl)c2)N2CCCCC2)cc1 (configuration not stated) the results were Pf growth 96h 2.1µM*, Pf growth 48h inconclusive, SARS PLP yeast -3%, AMA1 RON2 block -10%, NS1 function inh -7% and HCV inhibitor 3%.
COc1cccc(CC(=O)OCC(=O)NCCc2ccc(F)cc2)c1 was read as Pf growth 96h -30%, Pf growth 48h -23%, SARS PLP yeast -6%, AMA1 RON2 block 0% and HCV inhibitor 10%.
`Cc1cc(Br)ccc1NC(=O)CNC(=O)Cn1ncc(Cl)c(Cl)c1=O` gave Pf growth 96h 1%, Pf growth 48h 11%, SARS PLP yeast 0%, AMA1 RON2 block -7%, NS1 function inh 1% and HCV inhibitor 2.2µM*.
Screening Cc1sc(NC(=O)c2ccccc2)c(C(=O)c2ccccc2)c1C returned Pf growth 96h 12µM*, Pf growth 48h 0%, SARS PLP yeast -25%, AMA1 RON2 block -1%[11.6 µM], NS1 function inh -11% and HCV inhibitor -13%.
For O=C(NCC1CCCO1)c1sc2ccccc2c1Cl (configuration not stated) the results were Pf growth 96h inconclusive, Pf growth 48h 187%, SARS PLP yeast -6%, AMA1 RON2 block 9%, NS1 function inh -12% and HCV inhibitor 1%.
Screening O=C(Nc1ccccc1F)Nc1ccc([N+](=O)[O-])cc1Cl returned Pf growth 96h 16%, Pf growth 48h 63%, SARS PLP yeast 0%, AMA1 RON2 block -8%, NS1 function inh -2% and HCV inhibitor inconclusive.
